Structures are written as SMILES. Records with an inconclusive call do not appear. Calls of active or inactive are those of the source. Unless noted, the call rests on the fitted dose curve; in most records, active means well fitted inhibition curve with a large enough effect; inconclusive means small, poorly fitted or top-dose-only effect; inactive means flat fitted curve, though single readings scatter.

The values below come from PubChem BioAssay (NCATS).

The nature of test [1]: qHTS drug screen for cell cycle checkpoint inhibitors in PARPi-resistant BRCA-mutant ovarian cancer cell lines. (AID 1963452; calls by dose curve). The conditions noted are these: PEO1/OlaR viability, CellTiter-Glo luminescence, 96 h; for Z-AUC: stronger effect = lower value. The essentials: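 PEO1, PEO4 and PEO1/OlaR ovarian cancer cells, 600 per well, exposed 96 h at 37C to a dilution series. Viability read by CellTiter-Glo luminescence, normalized to DMSO and empty wells; activity summarized as Z-AUC.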
(qHTS replaces the single test concentration by a dilution series.)

A short description of test [2]: qHTS for identification of novel therapeutic agents for treatment of microphthalmiaassociated transcription factor (MiT) renal cell carcinoma (RCC) (AID 1963991; calls by dose curve). The following applies: CellTiter-Glo, 48 h; for z-score: stronger effect = lower value; for Potency: active = Z-AUC below -0.8 in all three lines. The essentials:
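Three TFE3-fusion RCC lines (UOK109, UOK124, UOK145), 500 cells/well in complete medium, were treated with MIPE 4.0 compounds for 48 hours at 37 C. Viability was by CellTiter-Glo luminescence, normalized to DMSO (100%) and empty wells (0%); curves fitted over 11 concentrations.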

A short description of test [3]: qHTS profiling for inhibitors of Plasmodium falciparum proliferation (AID 504749). Further: nearly all actives have a fitted effect of over 60% in size.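 On activity, negative = inhibition: 0% = DMSO vehicle and full inhibition = artemisinin control.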 The following applies: P. falciparum in erythrocytes, SYBR Green DNA, 72 h. Put shortly:
(§1)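 Infected RBCs, 0.3% parasitemia/2.5% Hct final; cpd 72 h, 37 C, 5% CO2; lysis buffer with saponin/triton/SYBR Green I, o/n RT dark; FI 485/535; norm. to artemisinin (0.29 uM) and DMSO.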

The test system of test [4] is 3D7. The test is described as above. The following applies: P. falciparum in erythrocytes, SYBR Green DNA, 72 h; series mostly up to 28.7 µM. The essentials: as §1
Test [5] has as its system 7G8. The description is as above. The following applies: P. falciparum in erythrocytes, SYBR Green DNA, 72 h; series mostly up to 28.7 µM. The essentials: as §1
The test system of test [6] is AA1029. Described as above. The conditions noted are these: P. falciparum in erythrocytes, SYBR Green DNA, 72 h; series mostly up to 28.7 µM. Put shortly: as §1
Test [7] deals with AS120. Described as above. The following applies: P. falciparum in erythrocytes, SYBR Green DNA, 72 h; series mostly up to 28.7 µM. Put shortly: as §1
Test [8] concerns ATS189. The test is described as above. The conditions noted are these: P. falciparum in erythrocytes, SYBR Green DNA, 72 h; series mostly up to 28.7 µM. The essentials: as §1
In test [9] the test system is ATS95. Described as above. The following applies: P. falciparum in erythrocytes, SYBR Green DNA, 72 h; series mostly up to 28.7 µM. The essentials:
as §1

The subject of test [10] is C2A. The test is described as above. The following applies: P. falciparum in erythrocytes, SYBR Green DNA, 72 h; series mostly up to 28.7 µM. Put shortly:
as §1

For test [11], the system named is CP185. The description is as above. The conditions noted are these: P. falciparum in erythrocytes, SYBR Green DNA, 72 h; series mostly up to 28.7 µM. Put shortly:
as §1

The mark [12] stands for this setting: measured here: PEO1 parental Z-AUC.
The mark [13] stands for this setting: TFE3-RCC UOK109 viability, measured here: UOK109 Z-AUC.
Where [14] appears, read: TFE3-RCC viability, measured here: UOK124 Z-AUC.
[15] abbreviates: TFE3-RCC viability, measured here: UOK145 Z-AUC.
Setting [16] is: at 28.7 µM (top of the series), parasite line A.
The mark [17] stands for this setting: at 28.7 µM (top of the series), parasite line B.
Potency means the concentration at half of the fitted maximal effect.

With `CCCc1cc(C(N)=S)ccn1`, the Z-AUC was 1.52 (inactive) in [1], 1.53 in test [1] (setting [12]) and 1.99 in test [1] (measured here: PEO4 Z-AUC). Further, the z-score in test [2] (setting [13]) was determined as 1.43; in test [2] (setting [14]) it was 0.537; in [2] (setting [15]), 0.979. Moreover, the activity, negative = inhibition in test [3] (setting [16]) was 2.28% (inactive); in test [3] (setting [17]) it was 5.15% (inactive). In addition, the Potency entry in test [4], in [5], in test [6], in test [7], in test [8] and in [9] was “inactive” each time. In addition, the Potency entry in test [10] and in test [11] was “inactive” in each case.

With `Nc1nc(F)nc2c1ncn2[C@@H]1O[C@H](CO)[C@@H](O)[C@@H]1O`, the Z-AUC in [1] is 0.0458 (inactive); in [1] (setting [12]), 0.0902; in [1] (measured here: PEO4 Z-AUC), 0.704. In addition, in [2] (TFE3-RCC UOK109 viability), the Potency was 372 nM (active). Also, the values for the z-score in [2] (setting [13]), in test [2] (setting [14]) and in test [2] (setting [15]) were -1.54, -1.3 and -1.61, respectively.

`CC(C)C[C@H](NC(=O)[C@H](CCc1ccccc1)NC(=O)CN1CCOCC1)C(=O)N[C@@H](Cc1ccccc1)C(=O)N[C@@H](CC(C)C)C(=O)[C@@]1(C)CO1`: the Potency in [1] was 9.8 nM (active); in [2] (TFE3-RCC UOK109 viability) it was 1480 nM (active). Besides, the Z-AUC in test [1] (setting [12]) was -3.02; in [1] (measured here: PEO4 Z-AUC) it was -2.77. The figures for the z-score in [2] (setting [13]), in test [2] (setting [14]) and in [2] (setting [15]) were -1.85, -2.71 and -3.3, respectively.

As for `CCC(C)(C)c1ccc(CC(C)CN2C[C@@H](C)O[C@@H](C)C2)cc1` (some centres undefined), the Z-AUC in [1] was 0.498 (inactive); in [1] (setting [12]) it was 0.321; in test [1] (measured here: PEO4 Z-AUC), 0.288. The z-score is 0.00856 in [2] (setting [13]), 0.0457 in test [2] (setting [14]) and 1.19 in test [2] (setting [15]). In addition, the values for the activity, negative = inhibition in [3] (setting [16]) and in [3] (setting [17]) were -5% (inactive) and -10.4% (inactive), respectively. Also, the Potency in test [5] was 10000 nM (active). Besides, the Potency entry in test [6], in test [7], in [8], in test [9], in test [10] and in [11] was “inactive” in each case.

Turning to `Cc1cccc(N(C)C(=S)Oc2ccc3ccccc3c2)c1`, the Z-AUC is 0.688 (inactive) in test [1], 0.339 in test [1] (setting [12]) and 0.795 in test [1] (measured here: PEO4 Z-AUC). Moreover, the activity, negative = inhibition in test [3] (at 12.8 µM (top of the series), parasite line A) was -2.31% (inactive); in test [3] (at 12.8 µM (top of the series), parasite line B), 0.272% (inactive). Moreover, the Potency result in test [4], in test [5], in [6], in test [7], in test [8] and in test [9] was “inactive” each time. Moreover, the Potency entry in test [10] and in test [11] was “inactive” in each case.

Take `CN(Cc1cc(Br)cc(Br)c1N)C1CCCCC1`: the Z-AUC in test [1] is 1.09 (inactive); in test [1] (setting [12]) it was 1.12; in test [1] (measured here: PEO4 Z-AUC) it was 1.04. The z-score was determined as 1.13 in test [2] (setting [13]), 0.389 in test [2] (setting [14]) and 1.53 in test [2] (setting [15]). In addition, the results for the activity, negative = inhibition in test [3] (setting [16]) and in test [3] (setting [17]) were -5.78% (inactive) and -15.1% (inactive), respectively. The Potency entry in test [6], in [7], in test [8], in [10] and in test [11] was “inactive” throughout.

For the compound `O=c1cc(O)c(Cl)c[nH]1`, the results for the Z-AUC in [1], in test [1] (setting [12]) and in test [1] (measured here: PEO4 Z-AUC) were 1.39 (inactive), 1.19 and 1.11, respectively. For the same compound, the activity, negative = inhibition in test [3] (setting [16]) is -6.01% (inactive); in test [3] (setting [17]), 8.72% (inactive). Also, the Potency entry in test [4], in test [5], in test [6], in [7], in test [8] and in test [9] was “inactive” in each case. The Potency result in test [10] and in test [11] was “inactive” throughout.
